# CHRM1 antagonist: human CHRM1 antagonism. inhibition, % at 3 µM. P11229. CHO-K1 hM1, Fluo-8 calcium fluorescence, ACh EC80 antagonist. actives 1.3% (n = 360,000);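 active = percent inhibition above its own plate's cutoff, namely the mean of that plate's compound wells plus 3 SD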;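 also: peak over basal fluorescence ratio during 140 s after agonist addition; 0% = ACh EC80 plus DMSO and 100% = DMSO alone without agonist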
# Target sequence (P11229 whole entry, looked up): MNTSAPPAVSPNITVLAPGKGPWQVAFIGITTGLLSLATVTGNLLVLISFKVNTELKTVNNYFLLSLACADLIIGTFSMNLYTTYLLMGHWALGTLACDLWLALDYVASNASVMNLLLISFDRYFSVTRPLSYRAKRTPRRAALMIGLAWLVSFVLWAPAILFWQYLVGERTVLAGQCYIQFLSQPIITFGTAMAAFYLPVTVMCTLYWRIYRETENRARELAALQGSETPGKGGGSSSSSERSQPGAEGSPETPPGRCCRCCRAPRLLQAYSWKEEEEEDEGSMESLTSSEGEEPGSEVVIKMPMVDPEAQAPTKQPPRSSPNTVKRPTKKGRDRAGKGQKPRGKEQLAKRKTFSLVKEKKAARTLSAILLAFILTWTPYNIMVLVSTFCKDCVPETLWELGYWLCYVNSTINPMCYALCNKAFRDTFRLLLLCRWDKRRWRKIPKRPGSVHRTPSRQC
# M4 ag: agonists of human muscarinic M4 receptor (CHRM4); P08173; activation, % at 3 µM; actives 0.14% (n = 360,000); CHO-K1 hM4/Gqi5, Fluo-8 calcium fluorescence; vehicle 0%, full acetylcholine response 100%;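 active = activation above the run mean over all test wells plus 3 SD, cut at about 32% in these data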;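 also: peak over basal fluorescence ratio per well then scaled between controls; 0% = DMSO wells and 100% = acetylcholine at EC100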
# M1 ag: agonists of human M1 muscarinic receptor; CHO-K1 hM1, Fluo-8 calcium fluorescence, agonist mode; 0% DMSO, 100% acetylcholine EC100; activation, % at 3 µM; actives 0.33% (n = 360,000); AID 588814;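 active = activation above the run's mean compound activation plus 3 SD, cut at about 16% in these data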;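 also: peak over basal fluorescence ratio within a 140 s kinetic read after compound addition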
# M1 PAM: human CHRM1 positive allosteric modulation; actives 0.088% (n = 360,000); activation, % at 3 µM; AID 588819; CHO-K1 hM1, Fluo-8 calcium fluorescence, ACh EC20; 0% = ACh EC20, 100% = maximal ACh; in the data active = activation above about 19%, passing the limit was not always enough
# CHRM4 antagonist: antagonists of human muscarinic M4 receptor (CHRM4); P08173; actives 0.73% (n = 360,000); inhibition, % at 3 µM; CHO-hM4 cells, ACh EC80, Fluo-8 calcium fluorescence;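 active = inhibition above its plate's cutoff, the mean inhibition of sample wells plus 3 SD, cut at about 27% in these data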;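 also: 0% = acetylcholine EC80 with DMSO and 100% = DMSO without agonist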
# M4 PAM: CHRM4 positive allosteric modulation; P08173; CHO-K1 hM4/Gqi5, Fluo-8 calcium fluorescence, ACh EC20; 0% = ACh EC20, 100% = maximal ACh; activation, % at 3 µM; actives 0.4% (n = 360,000); AID 624126;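 active = activation above its plate's cutoff, the mean activation of sample wells plus 3 SD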
# Numbers without * were called inactive. Most compounds without a hit are left out; they make up all but 2.2% or so of the library.
SMILES,CHRM1 antagonist,M4 ag,M1 ag,M1 PAM,CHRM4 antagonist,M4 PAM
CC(=O)c1ccc(N2CCN(C(=O)/C=C/c3ccc(S(=O)(=O)N4CCOCC4)cc3)CC2)cc1,6.0,2.0,-6.4,1.0,-2.3,1.6
COc1cc(-c2nc3ccccn3c2NCC2CCCO2)ccc1O (stereo not given),24.1*,16.2,1.7,-12.6,14.0,-18.9
O=S1c2ccccc2Nc2ccccc21,1.3,-1.1,-5.5,27.1*,-2.2,-0.7
CC1=NNC(=O)/C1=C\c1cn(-c2ccccc2)nc1-c1cccs1,33.6*,13.9,1.8,-2.8,60.1*,-18.9
CCN(CC)CCSc1nc(O)c(-c2ccccc2)c(=O)n1-c1ccccc1,-12.6,0.7,-6.0,6.1,0.8,1.5
CN1CCN(NC(=O)c2cc(-c3cccc(Cl)c3)nc3ccccc23)CC1,-7.7,8.9,-3.4,12.9,-6.2,6.2
COC(=O)Cc1[nH]c(=S)[nH]c1C(=O)OC,-10.6,1.6,-4.5,7.1,-4.0,33.3*
COC(=O)c1ccc(CN2CCN(CC(C)C)C(CCO)C2)cc1 (stereo not given),35.4*,-0.1,-7.6,-16.8,10.7,-30.0
COc1ccc(C(=O)CSc2cc(C)[nH]c(=O)n2)cc1,0.7,1.2,2.3,7.1,1.1,-7.6
O=C(Nc1ccc(-c2nc3ccc(NC(=O)c4cccs4)cc3[nH]2)cc1)c1cccs1,38.2*,5.0,-5.4,-16.7,45.9*,-21.5
COc1ccc(C2=NS(=O)(=O)N(C)C(C(=O)N3CCc4ccccc4C3)=C2)cc1OC,25.3*,25.0,-0.6,-18.7,-5.7,-11.8
Cc1c(C(=O)OCC(C)(C)CN(C)C)oc2ccccc12,53.4*,1.2,-4.3,-20.2,-3.3,-6.1
CC1CC(C)(C)CC2(C1)NC(=O)N(CC(=O)N1CCN(S(=O)(=O)c3cccc(Cl)c3Cl)CC1)C2=O (stereo not given),45.0*,2.7,-6.4,-19.8,10.6,-7.5
C/C(=N\NC(=O)c1c[nH]c2ccccc12)c1ccccn1,4.4,1.1,-3.5,3.0,1.9,1.6
COCCn1nnnc1C(C(C)C)N1CCC(Cc2ccccc2)CC1 (stereo not given),-12.6,3.1,-7.9,5.0,1.5,-0.7
CN(Cc1nccn1C)C(=O)c1ccc2nc(Cc3ccccc3F)oc2c1,48.0*,1.4,-5.6,-21.7,-0.9,-7.4
CCCn1c(C)cc(C(=O)CN2C(=O)NC3(CCCCCC3)C2=O)c1C,-6.0,0.1,-6.6,-4.9,1.2,-3.0
Cc1cn(C2CCC(CO)O2)c(=O)[nH]c1=O (stereo not given),-8.8,0.2,-2.0,10.2,-4.8,-1.9
COc1ccc(S(=O)(=O)N2CCC(C(=O)N3CCc4ccccc4C3)CC2)cc1,-6.6,3.7,-0.2,4.5,-2.1,17.7
COCCNc1nnc(SCC(=O)NNC(=O)c2ccccc2)s1,-10.2,3.5,-7.0,7.5,-12.8,18.8*
COc1ccc2c(c1)CC/C(=C/c1ccncc1)C2=O,-9.2,12.3,-0.5,4.9,3.7,-5.5
COC(=O)c1ccc(CN2CCCC(C(=O)c3ccccc3OC)C2)cc1 (stereo not given),7.3,1.0,27.2*,-6.3,6.4,-3.1
COc1ccc(C(=O)OCCc2sc[n+](CC(=O)c3ccccc3)c2C)cc1,69.0*,0.7,-11.3,-31.7,2.4,-7.7
COc1cc(OC)cc(C(=O)NCC(=O)OCC(=O)Nc2ncc(Cl)cc2Cl)c1,-5.8,0.7,-4.6,8.6,-7.6,3.1
COc1ccccc1-c1nc(SCC(=O)NCc2ccco2)c2c(=O)n(C)c(=O)n(C)c2n1,-3.0,5.1,-3.7,-1.0,-2.8,-2.3
SMILES,CHRM1 antagonist,M4 ag,M1 ag,M1 PAM,CHRM4 antagonist,M4 PAM
Cc1cccn2c(=O)nc(SCC(=O)N3CCC(Cc4ccccc4)CC3)nc12,14.1,2.9,19.7*,-3.0,18.0,-16.3
NC(=O)c1ccsc1NC(=O)COC(=O)/C=C/c1ccccc1,50.1*,26.8,1.4,-23.0,21.6,-15.8
Cc1ccc(/C=N\NC(=O)Cn2c(C)nc3ccccc32)o1,-11.9,2.4,-2.1,10.0,-12.4,6.8
CCCCNc1c(-c2ccc(-c3cccc(Cl)c3)cc2)nc2ccccn12,7.0,4.8,-4.7,-9.0,9.0,-14.7
COc1cc2[nH]c3c(=O)n(N)c(=O)[nH]c3c2cc1OC,41.1*,0.5,-5.4,-13.5,-8.4,-16.6
CC(=O)N1CCc2cc(S(=O)(=O)N3CCc4ccccc4C3)ccc21,-6.5,2.8,-1.7,13.9,-4.5,0.5
CN(C)CCC(=O)N1c2ccccc2Sc2ccc(C(F)(F)F)cc21,99.0*,1.5,-8.6,-29.2,98.8*,-16.6
OCC1(Cc2cccc(C(F)(F)F)c2)CCN(Cc2cc(F)cc(F)c2)CC1,-1.2,5.2,-6.1,-0.3,0.3,-2.4
CCOc1cc(/C=C2\SC(=S)N(NS(=O)(=O)c3ccccc3)C2=O)ccc1O,13.1,24.5,2.5,-8.6,15.4,-13.5
CC1(C)CC(NC(=O)Nc2ccc([N+](=O)[O-])cc2)CC(C)(C)N1,25.4,1.1,-3.6,-6.1,-3.0,-1.7
Cc1cc(SCC(=O)NC(=O)c2cccn2C)nc2ccccc12,-8.3,0.2,-1.5,9.6,5.5,-2.4
CCC(C)N(C)C1CCN(C(=S)Nc2cccc(OC)c2)CC1 (stereo not given),-8.7,0.9,-2.9,4.9,-3.9,-3.7
N#Cc1ccc(CN2CCN(C(=O)CNC(=O)Cc3cccc4ccccc34)CC2)cc1,2.2,11.4,23.1*,-8.9,-4.4,-4.9
COC(=O)[C@@]1(Cc2ccccc2)[C@H]2C(=O)N(C)C(=O)[C@H]2[C@H]2CN(C)C(=NCc3ccccc3)N21,-22.2,-0.1,-5.2,10.2,-13.9,3.1
O=C(CNC(=O)c1ccc(Br)o1)NCc1ccccc1,3.6,0.8,-2.0,-2.1,2.7,-0.6
CCc1ccc(C(=O)NNC(=O)CN2C(=O)NC3(CCCC3)C2=O)cc1,3.1,0.6,0.0,1.2,1.6,3.9
O=C(CN1CC(c2ccccc2)CC1=O)Nc1ccc2c(c1)OCO2 (stereo not given),-10.0,1.2,7.4,24.1,-2.8,-5.4
COc1ccccc1CCN1CCCC(CN(C)CC(C)(C)CO)C1 (stereo not given),46.7*,0.6,-9.6,-20.4,30.4*,-16.1
COc1ccc(Nc2ncnc3ccccc23)c(OC)c1,2.9,0.5,-3.0,-0.1,1.5,-4.6
CCOC(=O)CCCNc1ccc([N+](=O)[O-])cc1[N+](=O)[O-],5.8,1.1,-5.5,4.2,7.8,8.1
CCOC(=O)c1ccc(N2CCN(c3ccccc3F)CC2)c(NC(=O)Nc2ccccc2)c1,14.5,10.5,-2.1,-10.4,36.3*,-12.4
CC(C)Oc1cc(F)ccc1-c1cc(C(=O)Nc2cccc(C(F)(F)F)c2)[nH]n1,35.4*,1.0,-4.1,-22.2,12.6,-10.5
